Assay outcomes from PubChem BioAssay.
Rows were chosen to be rich in hits. Some 7.5% of all compounds tested hit in one or more screens of this group.
RORgamma inh: ROR gamma (mouse) transcription inhibition. P51450. AID 2551. Potency, µM (series often up to 53.6 µM), without a hit: at the top dose activity change, negative = inhibition, actives largely listed as inhibitors. Drosophila S2 Gal4-RORgamma UAS-luciferase reporter, 20 h. 5.4% of 310,000 active; further: potency means the concentration at half of the fitted maximal effect; nearly all actives have a fitted effect of over 60% in size
Target sequence (P51450 whole entry, looked up, the tested form may be a part): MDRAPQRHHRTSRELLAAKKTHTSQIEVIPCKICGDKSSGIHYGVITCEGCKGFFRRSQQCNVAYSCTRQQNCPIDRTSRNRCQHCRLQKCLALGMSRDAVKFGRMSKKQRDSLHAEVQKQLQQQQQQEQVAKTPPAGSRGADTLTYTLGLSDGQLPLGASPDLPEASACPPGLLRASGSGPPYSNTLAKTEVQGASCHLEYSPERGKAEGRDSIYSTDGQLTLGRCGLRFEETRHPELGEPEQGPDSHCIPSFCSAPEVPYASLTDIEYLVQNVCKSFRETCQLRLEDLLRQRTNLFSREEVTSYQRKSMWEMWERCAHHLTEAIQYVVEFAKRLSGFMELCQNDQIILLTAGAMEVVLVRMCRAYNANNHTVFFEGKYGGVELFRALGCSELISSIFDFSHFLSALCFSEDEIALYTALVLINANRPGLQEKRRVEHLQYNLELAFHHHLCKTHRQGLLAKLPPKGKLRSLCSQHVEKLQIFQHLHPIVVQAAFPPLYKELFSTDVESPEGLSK
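Luciferase reporter read in Schneider cells carrying Gal4-RORγ (mouse) and UAS-Photinus luciferase; cells given compound 1 h before 700 uM copper sulfate induction, then incubated 20 h at ambient temperature.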
B2AR arrestin: recruits beta-arrestin to the human beta2-adrenergic receptor; Potency, µM (doses to about 46.1 µM), without a hit: top-dose activation, hits mostly activators; AID 492947; P07550; beta-arrestin recruitment to beta2AR, cell-based reporter; 0.02% of 330,000 active;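 further: potency means the concentration at half of the fitted maximal effect; 0% = DMSO controls and full agonism = EC100 isoproterenol or metaproterenol; nearly all actives have a fitted effect of over 65% in size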
TSHR antagonist: antagonists of human thyroid stimulating hormone receptor; 0.2% of 330,000 active; TSHR-expressing cells, TSH-stimulated cAMP HTRF, 2 h; stronger effect = lower value; activity change, negative = inhibition, % at 11.5 µM; AID 504810;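 active means activity change below a set negative limit, meaning inhibition stronger than a set level, cut at about -70% in these data; inconclusive means activity change between two set negative limits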
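TSHR-expressing cells, 200/well, pre-treated with compound, then stimulated with EC80 TSH (4nM final) for 2 hours at 37 deg C. cAMP measured by competitive HTRF: anti-cAMP cryptate antibody in lysis buffer plus cAMP-d2, read after 30 minutes at room temperature.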
ELG1 DNA repair: inhibitors of ELG1-dependent DNA repair in HEK293T cells; AID 504467; Potency, µM (top dose mostly 46.1 µM), without a hit: at the top dose activity change, negative = inhibition, hits mostly inhibitors; HEK293T ELG1-luciferase reporter, luminescence, 16 h; DNA damage induced by 5-fluorouridine; 2.3% of 330,000 active; further: potency means the concentration at half of the fitted maximal effect; nearly all actives have a fitted effect of over 55% in size
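DMSO vehicle served as the neutral condition. Each well held 2,000 cells given 5-fluorouridine plus compound; after 16 hr at 37 °C/5% CO2, ONE-Glo was added and luciferase measured 30 min later.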
Gal4-VP16 FLuc: Gal4-VP16 reporter inhibition counter-screen; Drosophila S2 Gal4-VP16 UAS-luciferase, luminescence, 20 h; 3.5% of 310,000 active; Potency, µM (series often up to 53.6 µM), without a hit: at the highest dose activity, negative = inhibition, most hits filed as inhibitors;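 further: Gal4-VP16 expression switched on by copper sulfate through the metallothionein promoter; potency means the concentration at half of the fitted maximal effect; nearly all actives have a fitted effect of over 50% in size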
Starred values were filed as active, the others as inactive; ? = inconclusive; . = no result shown; [ ] = remark or other dose. Unless noted, the call rests on the fitted dose curve; in most records, active means well fitted curve in the direction sought with a large enough effect; inconclusive means small, poorly fitted or top-dose-only effect, or another doubt; inactive means no such curve, though single readings can be large; an effect the other way counts as inactive or inconclusive. Unless noted, on the % scale 0 is the no-effect control and ±100 the full control effect.

SMILES	RORgamma inh	B2AR arrestin	TSHR antagonist	ELG1 DNA repair	Gal4-VP16 FLuc
CCNc1ncc2nc(-c3cc(F)cc(F)c3)c(=O)n(Cc3ccc(F)cc3)c2n1	9%	.	.	.	-4%
O=c1c(-c2nc3ccccc3o2)c2oc3ccccc3n2c2ccccc12	-8%	-3%	-14	5.2µM*	1%
CC(C)C(=O)N1CCC(c2nc(-c3ccc(S(=O)(=O)N4CCN(C)CC4)cc3)no2)CC1	-4%	0%	20	-8%	10%
CCOC(=O)C1=C(N)N2C(=O)C(C)SC2=C(C(=O)OCC)C1c1ccc(O)cc1 (centres undefined)	-17%	-1%	0	?	7%
O=C(Nc1ncnc2sc3c(c12)CCC3)c1ccco1	-19%	4%	-12	?	-7%
CC1=C(C#N)c2nc(N)c(C#N)c(C)c2/C1=C\c1ccc(-c2ccccc2C(=O)O)o1	-17%	0%	-9	8.2µM*	2%
O=C(CNC(=O)c1ccccc1F)NCc1cccnc1	-14%	0%	4	24%	5%
COc1ccc(C(=O)Nc2cc(-c3ccc(C)cc3)no2)cc1	3.2µM*	0%	2	2%	-24%
COc1ccc(-c2nnc(SCC(=O)Nc3cccc(Cl)c3)o2)cc1	-34%	0%	-11	?	?
COc1cccc(/C=N/NC(=O)CNC(=O)c2ccco2)c1O	1.6µM*	0%	1	8.2µM*	20µM*
CC(C(=O)NC1CCCc2ccccc21)N1C(=O)C2CCCCC2C1=O (centres undefined)	.	0%	5	9%	.
O=C(c1cccc(S(=O)(=O)N2CCCC2)c1)N1CCN(c2ncccn2)CC1	22%	0%	8	8%	2%
CCCCNC(=S)Nc1ccc(OC)nc1	10µM*	0%	-6	2%	-2%
CCOC(=O)c1c(C)[nH]c(C(=O)OCC(=O)Nc2sc(C(=O)N(C)C)c(C)c2C(=O)OCC)c1C	.	0%	-9	12µM*	.
C=CCOC(=O)C1=C(C)NC(=S)NC1/C=C/c1ccccc1 (centres undefined)	2.5µM*	0%	45	?	6.3µM*
CC(C)c1ccc(NC2CCCN(C(=O)CN3C(=O)CSC3=O)C2)cc1 (centres undefined)	14%	0%	4	17%	-4%
Fc1cccc(C2NN=C(c3ccccc3)S2)c1 (centres undefined)	?	-1%	-7	?	?
CCC(C)c1ccccc1NC(=O)C(C)N(C)Cc1cccc(OC)c1 (centres undefined)	11%	0%	3	?	-15%
COc1ccc(NC(=O)c2ccc(Cl)nc2)cc1S(=O)(=O)N1CCCCC1	-2%	-1%	0	23µM*	1%
O=C1Nc2ccc(Br)cc2/C1=C/C1CC=CCC1 (centres undefined)	?	0%	-23	-11%	?
C=CCOC(=O)C(C#N)c1nc2ccccc2nc1N1CCN(Cc2ccc3c(c2)OCO3)CC1 (centres undefined)	0%	-1%	1	16µM*	-4%
CC(C)C(=O)Nc1ccc(C(=O)NNC(=S)NC(=O)c2ccccc2[N+](=O)[O-])cc1	-3%	-1%	-13	1%	-2%
COc1ccc(C)cc1NC(=O)C1CCN(S(=O)(=O)c2cccc3cccnc23)CC1	10%	0%	20	23µM*	-4%
CC(=O)N(C)c1ccc(OCC(O)Cn2c3ccc(Cl)cc3c3cc(Cl)ccc32)cc1 (centres undefined)	20µM*	0%	12	18µM*	4%[0.365 µM]
O=C(NC1CCCCC1)c1cc(-c2ccccc2O)on1	6%	0%	-80*	?	-13%
SMILES	RORgamma inh	B2AR arrestin	TSHR antagonist	ELG1 DNA repair	Gal4-VP16 FLuc
Cc1ccc(S(=O)(=O)Nc2cccc3ncccc23)cc1	28%	-1%	-6	-5%	-10%
FC(F)Oc1ccc(NC(=S)NN2CCOCC2)cc1	-2%	0%	-5	2%	17%
Clc1ccc(Nc2nc(NCCN3CCOCC3)nc(N3CCOCC3)n2)cc1	-4%	0%	2	?	-3%
COc1cc(NC(=O)c2cccc3c2C(=O)N(Cc2cccnc2)C3)cc(OC)c1OC	-26%	0%	20	9.2µM*	3%
NCCCCCc1nnc(SCc2ccccc2Cl)o1	1µM*	0%	0	-5%	0.45µM*
O=C(Nc1nc2ccccc2[nH]1)c1cccc(F)c1	5.6µM*	0%	18	?	7.1µM*
CC(=O)NN1C(=O)c2ccccc2NC1c1ccccc1O (centres undefined)	11µM*	0%	0	-10%	?
O=C(OC1CCOC1=O)c1ccccc1C(=O)c1ccc(Cl)c([N+](=O)[O-])c1 (centres undefined)	.	0%	-50	3%	.
CCCc1cc(C(=O)NNC(=S)NCc2ccccc2)cs1	4.5µM*	.	.	.	?
Cc1cccc(CN2CC34CCC(CC3S2(=O)=O)O4)c1 (centres undefined)	25%	.	.	.	-5%
COc1ccc(/C=C/C(=O)NC(=S)NCc2ccccc2)cc1OC	2.2µM*	0%	-7	?	?
COc1cc(C2=NOC(C(=O)N3CCCCCC3)C2)cc(OC)c1OC (centres undefined)	2%	0%	-2	7.3µM*	2%
COc1ccc(C(=S)NCS(=O)(=O)c2ccc(C)cc2)cc1	16µM*	0%	1	-8%	?
Cn1c(=O)c2c(nc(NCc3ccco3)n2CCc2ccccc2)n(C)c1=O	13µM*	-1%	-7	?	7.9µM*
O=C1NC2=C(C(=O)CCC2)C(c2cccc([N+](=O)[O-])c2)N1 (centres undefined)	-17%	0%	5	-9%	-9%
COc1ccc(CN2CCNC(=O)C2CC(=O)N2CCCN(C(C)=O)CC2)cc1OC (centres undefined)	-2%	-1%	16	28%	-8%
CCCC(=O)Nc1ccc(NC(=O)c2ccccn2)cn1	?	-1%	-9	?	?
CC(C)Cn1c(SC(C)C(=O)Nc2ccc3c(c2)OCCO3)nc2ccccc2c1=O (centres undefined)	13µM*	-1%	11	?	-20%
Cc1cc(C)n2nc(SCC(=O)NC(=O)c3ccccc3)nc2n1	.	0%	-4	0%	.
COC(=O)[C@@H]1C2CC3c4[nH]c5cc(OC)ccc5c4CCN3CC2C[C@H](OC(=O)c2cc(OC)c(OC)c(OC)c2)C1OC (some centres undefined)	19%	.	.	.	2%
C=C1C[C@@]23CC4C5[C@@]6(C)C[C@H](O)C[C@@]57C2[C@H](O)[C@@H]1[C@H](O)[C@H]3[C@H]7N4C6	5%	.	.	.	2%
CCC(=O)NC(=S)Nc1cccc(-c2nc3ncccc3o2)c1	13µM*	-1%	-6	9%	-18%
COc1cc(-c2n[nH]c(=S)n2-c2ccccc2C(F)(F)F)cc(OC)c1OC	?	0%	-14	?	-8%
C/C(=N\NC(=O)c1cccc([N+](=O)[O-])c1)c1cccc(NC(=O)C2CC2)c1	-36%	0%	-2	?	-8%
CC1=CC(C)(C)NC(=S)N1c1ccc(C)c(C)c1	0.56µM*	0%	-13	?	4.5µM*
Cc1c(Cl)cccc1NC(=S)N(Cc1ccco1)C(C)c1ccccn1 (centres undefined)	10µM*	0%	0	-10%	?
O=C1C2C3C=CC(C3)C2C(=O)N1c1ccc(Cc2ccncc2)cc1 (centres undefined)	-25%	0%	10	-1%	22µM*
